Experimental data published in the supplement of paper PMC10338343.

tested on: EfPiwi piRISC loaded with L1MC piRNA (26 nt); assay: pre-steady-state target cleavage rate (min^-1); auxiliary factor: none (no Gtsf1); guide: L1MC piRNA 5'p-UAACUAAAUACUAUGCAAGCUGUAGG; MIWI and MILI are mouse PIWI proteins and EfPiwi is from a freshwater sponge; tags in brackets are library labels; higher = faster piRNA-guided slicing of the target
Summary of the method: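 Reactions were run for 0–8 or 0–960 min at 33 °C in HEPES–potassium acetate buffer, combining 1 nM active affinity-purified piRISC with one synthetic guide, […] transcribed, DNA-blocked target RNA library and, in some cases, 500 nM GTSF1 partner protein. Sequencing of uncleaved targets followed, with normalisation to depth and to weakly complementary targets. Three trials were pooled, k3 was capped at 0.0001 min^-1, and the pre-steady-state cleavage rate was taken from a burst-and-steady-state fit.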

pre-steady-state target cleavage rate, < 0.0001:
UCCUGGAUGUCGAACGUAUCUAUUUAUUUA
UCCUGGAUGUCGAACGUAAUGUAUUUAGUUA
UCCUGGAUGUCGAACGUAAGAAUUUAGUAA
UCCUGGAUGUCGUUGCAUAGUAUAAUGUUA
UCCUGGAUGUCGAACGAUAGUAUUUAGAAA [g4:g14:cont:t1A]
UCCUGGAUGUCGAACGUAUGUGAUUUAGUUA
UCCUGGAUGUCGAACGAUAGUAUUUGAGUUA
UCCUGGAUGUCCUUGCAUUCAAUUUAGUAA
UCCUGGAUGUCGAAGCAUACUAAUUAGUUA
UCCUGGAUGUCCUUGCAUAAGUAUUUAGUUA
UCCUGGAUGAGCUUGCAUAGUUUUUAGAUA
UCCUGGAUGAGCUUGCAUCAGUAUUUAGUUA
UCCUGGAUGUCGAUGCAUCAGUAUUUAGUUA
UCCUGGAUGUCGAAGCAAAGUAUUUAGAUA
UCCUGGAUGUCGUUCCAUAGUAUAUAGUUA
UCCUGGAUGUCGAACGUUAGUAUUUAGUUU [g2:g13:cont:t1U]
UCCUGGAUGUCGAUGCAAGUAUUUAGUUA
UCCUGGAUGUCCUUGCAAUCAUAAAUCAAA [g14:g19:cont:t1A]
UCCUGGAUGUCGAACGUUAGAAUUUUGUUA
UCCUGGAUGUCGAACGUAUGAUUUAGUUA
UCCUGGAUGUCGAACGAUAGUAUUUAGUUU [g2:g14:cont:t1U]
UCCUGGUACAGCUUGCAUAGUAUAUACUUA
UCCUGGAUGUCGAUGCAGUAGUAUUUAGUUA
UCCUGGAUGUCGAAGCUAUAGUAUUUAGUUA
UCCUGGAUGUCGAACGUUAGUAAAUAGUUA
UCCUGGAUGUCGAUCCAUAGUAAUUAGUUA
UCCUGGAUGUCGAAGCAUAGUAUAUACUUA
UCCUGGAUGUCGAUGCAUUGUAUUAAGUUA
UCCUGGAUGUCGAACGUUCGUAUUUAGUUA
UCCUGGAUGUCGAACGUAAGUAUUUAGUCA
UCCUGGAUGUCGAACCUAUGUAUUUAGUUA
UCCUGGAUGUCGAACGUUAGUUUUUUGUUA
UCCUGGAUCAGGAAGCAUAGUAUUUUCAAA
UCCUGGAUGUCGAUGCAUAGAAUUUAGUAA
UCCUGGUACAGGAAGCAUAGUAUUUAGAAA
UCCUGGAUGUCGAACGUAUCUAUUUACAUA
